Results: PubChem BioAssay (Tox21)
Where “and” joins values, the source holds several entries; their conditions need not be identical. Identical values can stand only once. Records with an inconclusive call do not appear. A call without a number means that no potency is given here. A structure can be active in one record and inactive in another. Calls of active or inactive are those of the source. Calls come from the whole dose curve; as a rule, active = well fitted curve in the direction sought with a large enough effect in the repeat runs; inconclusive = weak or mixed curves; inactive = no such curve, though single readings can be large; an effect the other way counts as inactive or inconclusive.

How the values were obtained:
[1] = molecular target: Cytochrome P450 2C19 (Homo sapiens) (UniProt P33261); test: Cytochrome P450 Family 2 Subfamily C Member 19 (CYP2C19) small molecule antagonists: luciferase reporter qHTS assay (AID 1671197); note: nearly all actives have a fitted effect of over 65% in size; for activity change, negative = inhibition: series mostly up to about 120 µM
Cytochrome P450 2C19 (Homo sapiens), sequence (P33261 whole entry, looked up): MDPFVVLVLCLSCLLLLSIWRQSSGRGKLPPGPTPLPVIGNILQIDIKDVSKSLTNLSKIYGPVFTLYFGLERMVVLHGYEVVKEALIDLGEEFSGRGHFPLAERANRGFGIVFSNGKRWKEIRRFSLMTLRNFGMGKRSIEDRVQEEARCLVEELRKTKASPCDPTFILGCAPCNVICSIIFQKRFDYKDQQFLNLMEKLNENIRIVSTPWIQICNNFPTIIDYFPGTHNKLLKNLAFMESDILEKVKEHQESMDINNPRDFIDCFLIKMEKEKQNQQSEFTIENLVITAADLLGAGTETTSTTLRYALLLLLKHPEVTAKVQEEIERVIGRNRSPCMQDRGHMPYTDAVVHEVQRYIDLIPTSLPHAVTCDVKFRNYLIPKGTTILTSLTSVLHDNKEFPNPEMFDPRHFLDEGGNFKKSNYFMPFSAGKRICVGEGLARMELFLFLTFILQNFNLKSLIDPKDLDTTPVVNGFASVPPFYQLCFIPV
Outline: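 Compounds were tested on CYP2C19 activity via proluciferin conversion to luciferin. The 37C, 1 h reaction followed NADPH addition; detection reagent stopped it.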

[2] = molecular target: Cytochrome P450 2C9 (Homo sapiens) (UniProt P11712); test: Cytochrome P450 Family 2 Subfamily C Member 9 (CYP2C9) small molecule antagonists: luciferase reporter qHTS assay (AID 1671198); note: nearly all actives have a fitted effect of over 50% in size; for activity change, negative = inhibition: series mostly up to about 120 µM
Cytochrome P450 2C9 (Homo sapiens), sequence (P11712 whole entry, looked up): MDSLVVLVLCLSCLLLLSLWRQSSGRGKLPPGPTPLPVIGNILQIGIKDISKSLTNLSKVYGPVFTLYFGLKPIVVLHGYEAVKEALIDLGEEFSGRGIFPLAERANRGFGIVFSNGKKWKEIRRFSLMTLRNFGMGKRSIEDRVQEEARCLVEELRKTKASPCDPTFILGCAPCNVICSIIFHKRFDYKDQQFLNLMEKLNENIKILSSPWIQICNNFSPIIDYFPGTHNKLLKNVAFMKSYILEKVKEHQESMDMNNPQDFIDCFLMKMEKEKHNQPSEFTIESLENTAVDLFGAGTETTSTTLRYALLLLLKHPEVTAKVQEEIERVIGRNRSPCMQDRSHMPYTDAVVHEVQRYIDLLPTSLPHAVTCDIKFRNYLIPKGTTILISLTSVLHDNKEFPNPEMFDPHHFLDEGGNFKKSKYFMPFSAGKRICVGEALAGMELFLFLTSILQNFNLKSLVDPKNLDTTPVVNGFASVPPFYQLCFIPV
Outline: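 P450-Glo proluciferin substrate with CYP2C9 enzyme; 10 min RT preincubation, then NADPH regeneration 1 h at 37C; luciferin detection reagent 20 min RT, luminescence in relative luminescence units.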

[3] = molecular target: Cytochrome P450 1A2 (Homo sapiens) (UniProt P05177); test: Cytochrome P450 Family 1 Subfamily A Member 2 (CYP1A2) small molecule antagonists: luciferase reporter qHTS assay (AID 1671199); note: nearly all actives have a fitted effect of over 50% in size; for activity change, negative = inhibition: series mostly up to about 120 µM
Cytochrome P450 1A2 (Homo sapiens), sequence (P05177 whole entry, looked up): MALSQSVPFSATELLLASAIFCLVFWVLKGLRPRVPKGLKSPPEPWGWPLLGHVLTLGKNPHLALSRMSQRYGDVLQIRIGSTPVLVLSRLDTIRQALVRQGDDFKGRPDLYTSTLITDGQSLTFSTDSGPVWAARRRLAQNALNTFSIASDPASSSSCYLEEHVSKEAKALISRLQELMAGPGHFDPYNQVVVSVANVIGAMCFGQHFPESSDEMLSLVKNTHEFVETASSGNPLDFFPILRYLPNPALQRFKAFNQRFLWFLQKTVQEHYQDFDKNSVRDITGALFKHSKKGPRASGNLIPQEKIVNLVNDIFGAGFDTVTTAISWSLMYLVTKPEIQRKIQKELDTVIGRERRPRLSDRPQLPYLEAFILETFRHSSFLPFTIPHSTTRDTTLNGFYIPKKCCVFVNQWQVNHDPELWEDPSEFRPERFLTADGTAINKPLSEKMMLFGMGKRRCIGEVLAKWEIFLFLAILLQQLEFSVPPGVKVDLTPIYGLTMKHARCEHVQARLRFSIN
Outline: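 Human CYP1A2 activity measured with a P450-Glo proluciferin substrate; compounds in DMSO preincubated 10 min at room temperature with enzyme-substrate mix, then NADPH regeneration system added for 1 h. Luciferin detection reagent, 20 min, luminescence read.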

[4] = molecular target: Voltage-gated inwardly rectifying potassium channel KCNH2 (Homo sapiens) (UniProt Q12809); test: Human Ether-a-go-go-Related Gene (hERG) channel small molecule antagonists: fluorescence cell-based qHTS assay (AID 1671200); note: nearly all actives have a fitted effect of over 50% in size;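 for activity change, negative = inhibition: hERG-expressing U2OS cells given a thallium stimulus after FluxOR II dye loading; series mostly up to about 77 µM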
Voltage-gated inwardly rectifying potassium channel KCNH2 (Homo sapiens), sequence (Q12809 whole entry, looked up): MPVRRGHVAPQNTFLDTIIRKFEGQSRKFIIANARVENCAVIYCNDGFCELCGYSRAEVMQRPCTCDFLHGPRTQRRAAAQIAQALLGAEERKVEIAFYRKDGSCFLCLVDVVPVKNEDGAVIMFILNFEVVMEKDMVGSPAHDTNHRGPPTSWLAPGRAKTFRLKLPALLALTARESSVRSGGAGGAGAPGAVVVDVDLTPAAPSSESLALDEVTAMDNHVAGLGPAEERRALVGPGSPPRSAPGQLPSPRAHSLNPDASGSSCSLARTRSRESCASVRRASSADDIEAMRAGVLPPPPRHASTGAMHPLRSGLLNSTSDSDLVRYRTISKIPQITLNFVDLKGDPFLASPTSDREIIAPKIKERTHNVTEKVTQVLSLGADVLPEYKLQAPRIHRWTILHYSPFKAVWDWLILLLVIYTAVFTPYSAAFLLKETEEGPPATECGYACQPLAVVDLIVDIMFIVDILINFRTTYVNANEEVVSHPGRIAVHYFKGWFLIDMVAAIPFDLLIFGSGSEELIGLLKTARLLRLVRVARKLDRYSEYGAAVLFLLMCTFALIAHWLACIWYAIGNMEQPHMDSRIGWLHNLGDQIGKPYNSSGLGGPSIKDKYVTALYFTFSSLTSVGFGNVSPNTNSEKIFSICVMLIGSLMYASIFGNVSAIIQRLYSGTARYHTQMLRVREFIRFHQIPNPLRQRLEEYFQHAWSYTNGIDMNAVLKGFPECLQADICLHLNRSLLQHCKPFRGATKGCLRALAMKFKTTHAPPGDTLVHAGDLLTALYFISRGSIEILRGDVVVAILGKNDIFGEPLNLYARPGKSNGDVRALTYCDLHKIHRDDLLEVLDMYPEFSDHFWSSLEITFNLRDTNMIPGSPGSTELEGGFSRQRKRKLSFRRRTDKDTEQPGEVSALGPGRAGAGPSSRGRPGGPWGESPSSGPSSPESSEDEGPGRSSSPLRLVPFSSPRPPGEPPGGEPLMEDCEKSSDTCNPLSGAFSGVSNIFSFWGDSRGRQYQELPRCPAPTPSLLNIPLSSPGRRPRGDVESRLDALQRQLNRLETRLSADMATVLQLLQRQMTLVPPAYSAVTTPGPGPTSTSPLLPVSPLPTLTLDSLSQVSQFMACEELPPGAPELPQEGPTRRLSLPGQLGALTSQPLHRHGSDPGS
Outline: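 Thallium served as the potassium surrogate; its influx into dye-loaded U2OS cells carrying the channel was measured by fluorescence over 2 min.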

[5] = molecular target: Cytochrome P450 3A4 (Homo sapiens) (UniProt P08684); test: Cytochrome P450 Family 3 Subfamily A Member 4 (CYP3A4) small molecule antagonists: luciferase reporter qHTS assay (AID 1671201); note: nearly all actives have a fitted effect of over 50% in size; for activity change, negative = inhibition: series mostly up to about 120 µM
Cytochrome P450 3A4 (Homo sapiens), sequence (P08684 whole entry, looked up): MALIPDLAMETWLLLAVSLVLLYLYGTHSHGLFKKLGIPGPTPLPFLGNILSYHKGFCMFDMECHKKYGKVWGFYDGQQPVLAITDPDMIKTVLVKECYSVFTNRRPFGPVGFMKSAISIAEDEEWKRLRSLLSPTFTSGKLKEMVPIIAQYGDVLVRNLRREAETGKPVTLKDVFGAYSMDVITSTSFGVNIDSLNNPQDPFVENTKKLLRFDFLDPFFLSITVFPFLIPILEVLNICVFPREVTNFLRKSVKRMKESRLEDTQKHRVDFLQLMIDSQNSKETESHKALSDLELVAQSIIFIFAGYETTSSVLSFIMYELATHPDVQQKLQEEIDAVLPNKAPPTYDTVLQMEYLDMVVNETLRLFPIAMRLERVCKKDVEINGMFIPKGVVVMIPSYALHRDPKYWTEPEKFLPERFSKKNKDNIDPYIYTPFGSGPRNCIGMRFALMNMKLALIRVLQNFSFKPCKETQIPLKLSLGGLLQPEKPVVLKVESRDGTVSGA
Outline: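 Relative luminescence units after 20 min with luciferin detection reagent served as read-out. Beforehand, CYP3A4 turned over a proluciferin substrate for 1 h at room temperature with NADPH regeneration, following 10 min compound preincubation.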
Potency is the fitted concentration of half-maximal effect.

Row | Compound | Potency [1] | Potency [2] | Potency [3] | Potency [4] | Potency [5] | activity change, negative = inhibition [4] | activity change, negative = inhibition [5]
1 | O=Cc1cc(O)ccc1Br | 36.1 µM (active) | 45.4 µM (active) | 36.1 µM (active) | inactive | inactive |  | 
2 | Cc1cccc2c1cc1ccc3cccc4ccc2c1c34 | inactive | inactive | 0.205 µM (active) | inactive | inactive |  | 
3 | CCCCCCCCCCCC[N+](C)(C)CCCCCCCCCCCC | 35.6 µM (active) | 22.4 µM (active) | 71 µM (active) |  | 35.6 µM (active) |  | 
4 | C/C=C(\C)C(=O)OCc1ccccc1 | inactive | inactive | 35.6 µM (active) | inactive | inactive |  | 
5 | CN(C)c1ccc(SC#N)cc1 | 35.6 µM (active) | 17.8 µM (active) | 5.64 µM (active) | inactive | inactive |  | 
6 | CC1(C)CCC(C)(C)c2cc(C(=O)Nc3ccc(C(=O)O)cc3)ccc21 | inactive | 71 µM (active) | inactive |  | inactive |  | 
7 | CCCCc1oc2ccc(NS(C)(=O)=O)cc2c1C(=O)c1ccc(OCCCN(CCCC)CCCC)cc1 | 9.77 µM (active) | 34.7 µM (active) | inactive | 848 nM (active) | inactive |  | 
8 | Oc1ccc2cc(SSc3ccc4cc(O)ccc4c3)ccc2c1 | 35.6 µM (active) | 71.1 µM (active) and 39.9 µM (active) | 63.4 µM (active) and 63.3 µM (active) | inactive | 14.2 µM (active) and 31.7 µM (active) |  | 
9 | NC(=O)N1C(=O)C(C(=O)c2cc(Cl)cs2)c2cc(F)c(Cl)cc21 (stereo unspecified) | 79.6 µM (active) | 6.33 µM (active) | 17.8 µM (active) | inactive | 5.03 µM (active) |  | 
10 | NNc1nc(-c2ccc([N+](=O)[O-])cc2)cs1 | 5.03 µM (active) | 5.64 µM (active) | 3.99 µM (active) | 19500 nM (active) | 5.03 µM (active) |  | 
11 | [O-][n+]1ccccc1SSc1cccc[n+]1[O-] | 0.536 µM (active) | 1.51 µM (active) | 2.81 µM (active) |  |  | 14% [at 15.8 µM] (inactive) | 7.02% [at 23.6 µM] (inactive)
12 | C/C=C1/C(=O)C[C@H]2[C@@H]3CCC4=CC(=O)CC[C@]4(C)[C@H]3CC[C@]12C | 3.98 µM (active) | 31.6 µM (active) | 39.8 µM (active) |  | inactive |  | 
13 | N=C1N=C(N)c2ccccc21 | inactive | inactive |  | inactive | inactive |  | 
14 | Cc1cc(O)c(C(C)(C)C)cc1C(C)(C)C | 17.8 µM (active) | 28.3 µM (active) | 35.6 µM (active) |  | 31.7 µM (active) |  | 
15 | CCN(CC)CCCC(C)Nc1c2ccc(Cl)cc2nc2ccc(OC)cc12 (stereo unspecified) | inactive | inactive |  | inactive | inactive |  | 
16 | CCC(N)(CO)CO | inactive | inactive |  | inactive | inactive |  | 
17 | Cc1oc(-c2ccccc2)nc1CCC(=O)c1ccc(CC2SC(=O)NC2=O)cc1 (stereo unspecified) | 11 µM (active) | 7.76 µM (active) |  | inactive |  |  | 
18 | CC(C)C(C)(C)C(C)(C)C(C)(C)S | 39.9 µM (active) | 46.1 µM (active) |  | inactive |  |  | 
19 | CCN(Cc1cccnc1)C(=O)c1cccc(Cl)c1[C@]1(C)C(=O)N(Cc2ccc(OC)cc2OC)c2ccc(Cl)cc21 | 1.32 µM (active) | 1.87 µM (active) | inactive |  | 0.132 µM (active) |  | 
20 | O=C(Oc1ccccc1)c1ccccc1C(=O)Oc1ccccc1 | 15.9 µM (active) | 12.6 µM (active) | 5.64 µM (active) |  | inactive |  | 

Row | Compound | Potency [1] | Potency [2] | Potency [3] | Potency [4] | Potency [5] | activity change, negative = inhibition [4] | activity change, negative = inhibition [5]
21 | Clc1ccccc1C(c1ccccc1)(c1ccccc1)n1ccnc1 | 3.99 µM (active) and 2.45 µM (active) | 1.12 µM (active) and 1.1 µM (active) |  | 19.5 µM (active) and 16.9 µM (active) |  |  | 
22 | O=c1[nH]cnc2nc[nH]c12 | inactive | inactive |  | inactive | inactive |  | 
23 | Oc1ccc(C2(c3ccc(O)cc3)CC3CC2C2CCCC32)cc1 (stereo unspecified) | 30.5 µM (active) | 38.4 µM (active) |  | inactive | 38.4 µM (active) |  | 
24 | Fc1ccc(C(c2ccc(F)cc2)N2CCN(C/C=C/c3ccccc3)CC2)cc1 | inactive | 15.5 µM (active) |  | 848 nM (active) | inactive |  | 
25 | CC(=O)SC[C@@H](Cc1ccccc1)C(=O)NCC(=O)OCc1ccccc1 | 0.617 µM (active) | 3.47 µM (active) |  | inactive |  |  | 
26 | CCCC(c1cc(C(C)(C)C)c(O)cc1C)c1cc(C(C)(C)C)c(O)cc1C | 9.05 µM (active) | 3.6 µM (active) |  | inactive | 5.09 µM (active) |  | 
27 | CCCC(C)c1ccccc1O (stereo unspecified) | inactive | 35.6 µM (active) |  | inactive | inactive |  | 
28 | CSc1cnc(C)cn1 | inactive | inactive |  | inactive | inactive |  | 
29 | C[C@@H](NCCCc1cccc(C(F)(F)F)c1)c1cccc2ccccc12 | 8.71 µM (active) | inactive |  | 10700 nM (active) |  |  | 
30 | C=CC(=O)OCC(CO)(COCC(COC(=O)C=C)(COC(=O)C=C)COC(=O)C=C)COC(=O)C=C | 7.87 µM (active) | 7.02 µM (active) | inactive |  | 0.395 µM (active) |  | 
31 | CCC(Cl)C(Cl)C(Cl)CC(Cl)C(Cl)C(C)Cl (stereo unspecified) | 1.26 µM (active) | 7.96 µM (active) | 35.6 µM (active) |  | inactive |  | 
32 | C=C(C)C(=O)OCC(O)COc1ccc(C(C)(C)c2ccc(OCC(O)COC(=O)C(=C)C)cc2)cc1 (stereo unspecified) | 7.1 µM (active) | 3.99 µM (active) |  | inactive | inactive |  | 
33 | OC1(c2ccc(Cl)c(C(F)(F)F)c2)CCN(CCCC(c2ccc(F)cc2)c2ccc(F)cc2)CC1 | 15.5 µM (active) | 8.71 µM (active) |  | 239 nM (active) | inactive |  | 
34 | Clc1ccc2n[nH]nc2c1 | inactive | inactive |  | inactive | inactive |  | 
35 | CCCCCCOC(=O)c1ccc(O)cc1 | 11.3 µM (active) and 20 µM (active) | 35.6 µM (active) and 39.9 µM (active) | 11.3 µM (active) and 8.94 µM (active) |  | 79.8 µM (active) and inactive |  | 
36 | CCCCCCCCCCCCCC[P+](CCCC)(CCCC)CCCC (tested in a mixture with another compound) | 17.9 µM (active) | 11.3 µM (active) |  | 124 nM (active) | inactive |  | 
37 | NC(=O)CC[C@@H]1NC(=O)[C@H](Cc2ccccc2)NC(=O)[C@H](Cc2ccc(O)cc2)NC(=O)CCSSC[C@@H](C(=O)N2CCC[C@H]2C(=O)N[C@@H](CCCN=C(N)N)C(=O)NCC(N)=O)NC(=O)[C@H](CC(N)=O)NC1=O | inactive | inactive |  | inactive | inactive |  | 
38 | NC(=NCCCCCCN=C(N)/N=C(\N)Nc1ccc(Cl)cc1)/N=C(\N)Nc1ccc(Cl)cc1 | 22.3 µM (active) [middle of 5 runs] | 25.1 µM (active) [middle of 5 runs] |  | inactive |  |  | 
39 | COc1cc(/C=C/C(=O)O[C@H]2CC[C@]34C[C@]35CC[C@]3(C)[C@@H]([C@H](C)CCC=C(C)C)CC[C@@]3(C)[C@@H]5CC[C@H]4C2(C)C)ccc1O | inactive | inactive |  | inactive | inactive |  | 
40 | CCCN(CCC)C(=O)C(CCC(=O)OCCCN1CCN(CCOC(=O)Cc2c(C)n(C(=O)c3ccc(Cl)cc3)c3ccc(OC)cc23)CC1)NC(=O)c1ccccc1 (stereo unspecified) | 8.71 µM (active) | 4.9 µM (active) |  | 301 nM (active) |  |  | 

Row | Compound | Potency [1] | Potency [2] | Potency [3] | Potency [4] | Potency [5] | activity change, negative = inhibition [4] | activity change, negative = inhibition [5]
41 | c1ccc(CSCc2ccccc2)cc1 | 2.82 µM (active) | 35.5 µM (active) | 31.6 µM (active) |  | inactive |  | 
42 | O=c1cc(-c2ccc(O)cc2)oc2cc(O)cc(O)c12 | 32.1 µM (active) and 39.9 µM (active) | 36.1 µM (active) and 39.9 µM (active) |  | inactive |  |  | 
43 | Cc1c(C)c2c(c(C)c1OC(=O)CCC(=O)O)CC[C@@](C)(CCC[C@H](C)CCC[C@H](C)CCCC(C)C)O2 | inactive | inactive |  | inactive |  |  | 
44 | COc1ccc(C(=O)/C(Br)=C\C(=O)O)cc1 | 35.6 µM (active) | 25.2 µM (active) |  | inactive |  |  | 
45 | Oc1cccc2cc3cccc(O)c3c(O)c12 | 35.7 µM (active) | inactive |  | inactive | inactive |  | 
46 | CNC(=O)c1ccccc1 | inactive | inactive |  | inactive | inactive |  | 
47 | CCCCCCCCCCC=O | inactive | inactive |  | inactive | inactive |  | 
48 | COc1cc(-c2nc(NC(=O)c3cc4cc(C)cc(C)c4n3CC(=O)O)sc2CCC2CCCCC2)c(OC)cc1Cl |  | 51.7 µM (active) | inactive | inactive |  |  | 
49 | O=C(O)c1ccc(Cl)c(Cl)c1 |  | inactive |  | inactive | inactive |  | 
50 | CSc1ccc(C(=O)c2[nH]c(=O)[nH]c2C)cc1 |  | inactive |  | inactive | inactive |  | 
51 | Cc1onc(-c2ccccc2Cl)c1C(=O)N[C@@H]1C(=O)N2[C@@H]1SC(C)(C)[C@@H]2C(=O)O |  |  |  | inactive |  |  | 
52 | CC(C)=CCOc1ccc(/C=C/C(=O)c2ccc(OCC=C(C)C)cc2OCC(=O)O)cc1 |  | 15.5 µM (active) | inactive | inactive | inactive |  | 
53 | CC1=NC(C)OC1C (stereo unspecified) |  | inactive |  |  | 63.3 µM (active) |  | 
54 | O=C(c1ccc(F)cc1)C1CCN(CCn2c(=O)[nH]c3ccccc3c2=O)CC1 |  |  | inactive | 2390 nM (active) | inactive |  | 
55 | Cc1onc(-c2c(Cl)cccc2Cl)c1C(=O)N[C@@H]1C(=O)N2[C@@H]1SC(C)(C)[C@@H]2C(=O)O |  | 13.8 µM (active) | inactive | inactive |  |  | 
56 | CC(C)(C)NC(=O)[C@@H]1C[C@@H]2CCCC[C@@H]2CN1C[C@@H](O)[C@H](Cc1ccccc1)NC(=O)[C@H](CC(N)=O)NC(=O)c1ccc2ccccc2n1 |  | 40.4 µM (active) |  | 22200 nM (active) |  |  | 
57 | CC(NN)c1ccccc1 (stereo unspecified) |  |  | inactive |  |  | -1.06% [at 15.8 µM] (inactive) | 
58 | [Cl][Au]([Cl])[Cl] |  |  |  | inactive |  |  | 
59 | COc1cccc(N)c1 |  |  |  | inactive |  |  | 
60 | OCCN(CCO)c1nc(N2CCCCC2)c2nc(N(CCO)CCO)nc(N3CCCCC3)c2n1 |  |  |  | inactive |  |  | 
